ChEMBL document CHEMBL1961873, “Compounds: GSK PKIS; Assays: Nanosyn kinase panel” (2012)

Tests used:
[1] = molecular target: Tyrosine-protein kinase CSK (Homo sapiens) (UniProt P41240); details: at 1 µM;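 note: each value is an averaged inhibition reading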
[2] = molecular target: T1, Discoidin domain-containing receptor 2 (Homo sapiens) (UniProt Q16832); details: at 0.1 µM
T1 sequence (whole entry): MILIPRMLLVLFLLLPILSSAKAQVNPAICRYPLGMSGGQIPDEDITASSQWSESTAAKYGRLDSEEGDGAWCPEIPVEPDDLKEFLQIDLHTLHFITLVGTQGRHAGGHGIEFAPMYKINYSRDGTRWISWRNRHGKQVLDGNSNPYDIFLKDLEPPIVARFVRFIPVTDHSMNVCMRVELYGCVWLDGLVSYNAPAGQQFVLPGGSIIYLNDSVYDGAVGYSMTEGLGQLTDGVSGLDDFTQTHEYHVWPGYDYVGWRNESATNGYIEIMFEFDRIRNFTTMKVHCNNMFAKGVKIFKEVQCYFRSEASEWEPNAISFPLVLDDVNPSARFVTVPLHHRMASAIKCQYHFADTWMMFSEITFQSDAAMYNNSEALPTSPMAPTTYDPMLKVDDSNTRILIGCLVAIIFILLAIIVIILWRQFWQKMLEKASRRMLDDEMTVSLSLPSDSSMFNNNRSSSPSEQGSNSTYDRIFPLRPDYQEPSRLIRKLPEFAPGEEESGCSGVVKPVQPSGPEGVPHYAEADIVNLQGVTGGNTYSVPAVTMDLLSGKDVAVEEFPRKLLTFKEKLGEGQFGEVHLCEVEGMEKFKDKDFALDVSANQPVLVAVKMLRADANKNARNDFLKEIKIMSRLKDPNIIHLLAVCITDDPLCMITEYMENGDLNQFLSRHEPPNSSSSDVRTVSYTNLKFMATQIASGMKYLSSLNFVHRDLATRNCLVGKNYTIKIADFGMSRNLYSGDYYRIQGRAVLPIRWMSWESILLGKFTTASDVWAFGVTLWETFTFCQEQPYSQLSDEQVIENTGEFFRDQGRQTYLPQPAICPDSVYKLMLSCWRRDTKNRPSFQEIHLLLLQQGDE

[3] = molecular target: T1, Discoidin domain-containing receptor 2 (Homo sapiens); details: at 1 µM
[4] = molecular target: Epidermal growth factor receptor (Homo sapiens) (UniProt P00533); details: at 0.1 µM
[5] = molecular target: Epidermal growth factor receptor (Homo sapiens) (UniProt P00533); details: at 1 µM
[6] = system: Epidermal growth factor receptor (Homo sapiens), P00533 [L858R]; details: at 0.1 µM
[7] = system: Epidermal growth factor receptor (Homo sapiens), P00533 [L858R]; details: at 1 µM
[8] = system: Epidermal growth factor receptor (Homo sapiens), P00533 [L861Q]; details: at 0.1 µM
[9] = system: Epidermal growth factor receptor (Homo sapiens), P00533 [L861Q]; details: at 1 µM
[10] = system: Epidermal growth factor receptor (Homo sapiens), P00533 [T790M]; details: at 0.1 µM
[11] = system: Epidermal growth factor receptor (Homo sapiens), P00533 [T790M]; details: at 1 µM
[12] = system: Epidermal growth factor receptor (Homo sapiens), P00533 [L858R,T790M]; details: at 0.1 µM
[13] = system: Epidermal growth factor receptor (Homo sapiens), P00533 [L858R,T790M]; details: at 1 µM
[14] = molecular target: Ephrin type-A receptor 2 (Homo sapiens) (UniProt P29317); details: at 0.1 µM
[15] = molecular target: Ephrin type-A receptor 2 (Homo sapiens) (UniProt P29317); details: at 1 µM
[16] = molecular target: T2, Ephrin type-A receptor 3 (Homo sapiens) (UniProt P29320); details: at 0.1 µM
T2 sequence (whole entry): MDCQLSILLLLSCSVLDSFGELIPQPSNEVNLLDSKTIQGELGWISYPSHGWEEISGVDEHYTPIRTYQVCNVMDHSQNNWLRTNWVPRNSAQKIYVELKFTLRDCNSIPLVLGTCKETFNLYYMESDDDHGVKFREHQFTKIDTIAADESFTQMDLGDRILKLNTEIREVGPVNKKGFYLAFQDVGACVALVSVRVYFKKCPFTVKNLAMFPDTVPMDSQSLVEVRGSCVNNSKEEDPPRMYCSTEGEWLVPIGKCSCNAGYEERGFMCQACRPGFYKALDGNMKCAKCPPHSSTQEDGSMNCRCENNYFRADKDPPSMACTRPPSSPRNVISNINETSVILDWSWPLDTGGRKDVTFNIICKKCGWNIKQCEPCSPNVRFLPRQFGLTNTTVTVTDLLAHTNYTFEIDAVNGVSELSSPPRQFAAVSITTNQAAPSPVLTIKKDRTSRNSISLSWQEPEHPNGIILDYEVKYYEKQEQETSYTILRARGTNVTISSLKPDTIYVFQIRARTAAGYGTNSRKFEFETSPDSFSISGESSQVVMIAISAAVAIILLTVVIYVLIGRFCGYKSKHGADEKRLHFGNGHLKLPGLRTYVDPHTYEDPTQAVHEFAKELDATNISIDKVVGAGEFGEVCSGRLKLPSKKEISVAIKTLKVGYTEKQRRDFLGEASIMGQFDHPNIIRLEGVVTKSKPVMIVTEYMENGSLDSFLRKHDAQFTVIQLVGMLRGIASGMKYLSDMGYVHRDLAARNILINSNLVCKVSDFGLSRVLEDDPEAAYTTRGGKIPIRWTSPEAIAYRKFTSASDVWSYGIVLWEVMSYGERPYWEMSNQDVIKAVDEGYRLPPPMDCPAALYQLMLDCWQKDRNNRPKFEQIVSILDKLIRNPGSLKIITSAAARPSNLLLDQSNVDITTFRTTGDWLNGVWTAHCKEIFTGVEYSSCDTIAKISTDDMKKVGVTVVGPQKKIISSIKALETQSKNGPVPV

[17] = molecular target: T2, Ephrin type-A receptor 3 (Homo sapiens); details: at 1 µM
[18] = molecular target: Ephrin type-A receptor 4 (Homo sapiens) (UniProt P54764); details: at 0.1 µM
[19] = molecular target: Ephrin type-A receptor 4 (Homo sapiens) (UniProt P54764); details: at 1 µM
[20] = molecular target: T3, Ephrin type-B receptor 2 (Homo sapiens) (UniProt P29323); details: at 0.1 µM;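 note: reported as mean inhibition of EPHB2, from the GSK PKIS dataset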
T3 sequence (whole entry): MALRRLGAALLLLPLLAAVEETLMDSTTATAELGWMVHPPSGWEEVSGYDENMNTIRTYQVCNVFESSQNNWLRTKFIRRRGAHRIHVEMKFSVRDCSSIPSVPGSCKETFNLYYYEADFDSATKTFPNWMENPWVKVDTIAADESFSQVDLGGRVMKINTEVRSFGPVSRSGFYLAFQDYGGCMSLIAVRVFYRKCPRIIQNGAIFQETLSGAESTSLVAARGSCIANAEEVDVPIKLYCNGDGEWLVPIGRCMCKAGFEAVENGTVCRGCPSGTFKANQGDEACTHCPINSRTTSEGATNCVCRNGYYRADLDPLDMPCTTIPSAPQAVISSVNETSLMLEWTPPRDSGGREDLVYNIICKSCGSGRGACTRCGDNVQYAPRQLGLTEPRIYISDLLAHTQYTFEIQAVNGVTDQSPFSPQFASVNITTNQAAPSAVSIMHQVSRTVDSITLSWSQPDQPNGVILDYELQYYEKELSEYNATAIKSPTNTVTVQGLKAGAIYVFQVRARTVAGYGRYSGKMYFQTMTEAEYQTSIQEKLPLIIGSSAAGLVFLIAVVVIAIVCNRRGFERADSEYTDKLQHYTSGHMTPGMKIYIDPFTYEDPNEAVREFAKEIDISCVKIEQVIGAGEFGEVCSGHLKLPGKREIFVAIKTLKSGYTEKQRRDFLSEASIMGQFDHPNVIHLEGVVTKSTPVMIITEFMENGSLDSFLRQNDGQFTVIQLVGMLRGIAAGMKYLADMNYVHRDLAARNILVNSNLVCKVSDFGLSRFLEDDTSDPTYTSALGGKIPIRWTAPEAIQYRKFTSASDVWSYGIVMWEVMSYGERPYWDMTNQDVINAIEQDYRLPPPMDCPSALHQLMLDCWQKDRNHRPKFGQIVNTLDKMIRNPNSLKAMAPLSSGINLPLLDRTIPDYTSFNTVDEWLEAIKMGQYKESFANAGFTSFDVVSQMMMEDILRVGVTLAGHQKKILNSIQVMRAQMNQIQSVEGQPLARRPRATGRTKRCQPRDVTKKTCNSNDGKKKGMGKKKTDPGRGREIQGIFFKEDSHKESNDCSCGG

Sequence of Ephrin type-A receptor 4 (Homo sapiens) (P54764 whole entry): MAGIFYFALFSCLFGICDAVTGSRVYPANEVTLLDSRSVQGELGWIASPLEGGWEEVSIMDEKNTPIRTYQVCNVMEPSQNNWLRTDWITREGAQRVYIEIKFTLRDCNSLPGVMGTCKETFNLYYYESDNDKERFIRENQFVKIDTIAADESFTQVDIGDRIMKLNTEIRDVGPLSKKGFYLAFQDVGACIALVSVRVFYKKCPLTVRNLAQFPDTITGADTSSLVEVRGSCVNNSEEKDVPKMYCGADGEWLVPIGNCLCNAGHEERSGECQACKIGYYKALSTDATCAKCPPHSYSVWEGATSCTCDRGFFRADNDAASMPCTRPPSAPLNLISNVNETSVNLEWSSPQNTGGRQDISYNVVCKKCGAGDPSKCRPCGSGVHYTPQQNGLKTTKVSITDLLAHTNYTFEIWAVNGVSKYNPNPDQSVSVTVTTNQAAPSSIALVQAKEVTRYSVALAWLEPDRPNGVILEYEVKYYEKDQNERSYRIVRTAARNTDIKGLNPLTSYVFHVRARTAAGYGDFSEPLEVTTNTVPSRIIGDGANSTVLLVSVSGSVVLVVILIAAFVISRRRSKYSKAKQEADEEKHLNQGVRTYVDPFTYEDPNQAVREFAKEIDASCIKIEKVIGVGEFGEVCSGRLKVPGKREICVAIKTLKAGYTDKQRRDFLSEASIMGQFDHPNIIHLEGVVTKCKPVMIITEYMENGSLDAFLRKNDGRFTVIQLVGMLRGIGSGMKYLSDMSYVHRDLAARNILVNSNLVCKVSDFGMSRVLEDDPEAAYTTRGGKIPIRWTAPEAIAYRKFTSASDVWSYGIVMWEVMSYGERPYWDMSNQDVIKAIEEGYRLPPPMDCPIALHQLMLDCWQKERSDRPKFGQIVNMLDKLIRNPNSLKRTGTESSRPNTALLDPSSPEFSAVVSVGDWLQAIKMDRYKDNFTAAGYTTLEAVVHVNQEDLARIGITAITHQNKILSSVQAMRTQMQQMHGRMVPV
Sequence of Epidermal growth factor receptor (Homo sapiens) (P00533 whole entry): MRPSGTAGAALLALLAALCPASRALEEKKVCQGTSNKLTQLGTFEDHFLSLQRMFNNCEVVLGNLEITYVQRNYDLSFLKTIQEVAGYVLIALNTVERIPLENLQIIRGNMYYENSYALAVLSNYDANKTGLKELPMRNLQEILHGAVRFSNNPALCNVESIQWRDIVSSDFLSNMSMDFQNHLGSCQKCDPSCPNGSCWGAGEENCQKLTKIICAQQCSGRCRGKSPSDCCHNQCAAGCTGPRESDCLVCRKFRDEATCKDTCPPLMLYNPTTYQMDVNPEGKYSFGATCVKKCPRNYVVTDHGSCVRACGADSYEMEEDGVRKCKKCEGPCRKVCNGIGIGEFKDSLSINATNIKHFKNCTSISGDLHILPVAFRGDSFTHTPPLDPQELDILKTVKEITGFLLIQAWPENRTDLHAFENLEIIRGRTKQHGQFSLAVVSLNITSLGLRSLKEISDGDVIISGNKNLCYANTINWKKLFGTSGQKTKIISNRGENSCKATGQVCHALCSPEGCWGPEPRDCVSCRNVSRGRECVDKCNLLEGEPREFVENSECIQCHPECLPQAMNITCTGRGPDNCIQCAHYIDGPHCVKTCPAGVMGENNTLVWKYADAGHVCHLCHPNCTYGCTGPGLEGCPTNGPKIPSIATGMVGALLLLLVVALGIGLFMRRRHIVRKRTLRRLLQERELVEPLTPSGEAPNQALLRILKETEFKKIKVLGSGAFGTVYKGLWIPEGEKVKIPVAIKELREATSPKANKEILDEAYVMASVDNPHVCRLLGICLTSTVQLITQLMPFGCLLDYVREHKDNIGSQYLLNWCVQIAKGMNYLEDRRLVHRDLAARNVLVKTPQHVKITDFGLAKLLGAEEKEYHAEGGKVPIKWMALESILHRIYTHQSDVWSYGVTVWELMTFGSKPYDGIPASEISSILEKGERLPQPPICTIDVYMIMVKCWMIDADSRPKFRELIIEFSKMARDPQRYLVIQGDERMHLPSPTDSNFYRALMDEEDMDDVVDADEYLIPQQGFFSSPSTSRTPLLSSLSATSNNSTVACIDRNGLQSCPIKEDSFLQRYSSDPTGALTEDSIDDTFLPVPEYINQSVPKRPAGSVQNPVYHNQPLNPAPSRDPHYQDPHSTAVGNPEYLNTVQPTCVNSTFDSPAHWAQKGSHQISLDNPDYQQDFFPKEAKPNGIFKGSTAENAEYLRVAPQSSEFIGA
Sequence of Tyrosine-protein kinase CSK (Homo sapiens) (P41240 2-450 limits assumed): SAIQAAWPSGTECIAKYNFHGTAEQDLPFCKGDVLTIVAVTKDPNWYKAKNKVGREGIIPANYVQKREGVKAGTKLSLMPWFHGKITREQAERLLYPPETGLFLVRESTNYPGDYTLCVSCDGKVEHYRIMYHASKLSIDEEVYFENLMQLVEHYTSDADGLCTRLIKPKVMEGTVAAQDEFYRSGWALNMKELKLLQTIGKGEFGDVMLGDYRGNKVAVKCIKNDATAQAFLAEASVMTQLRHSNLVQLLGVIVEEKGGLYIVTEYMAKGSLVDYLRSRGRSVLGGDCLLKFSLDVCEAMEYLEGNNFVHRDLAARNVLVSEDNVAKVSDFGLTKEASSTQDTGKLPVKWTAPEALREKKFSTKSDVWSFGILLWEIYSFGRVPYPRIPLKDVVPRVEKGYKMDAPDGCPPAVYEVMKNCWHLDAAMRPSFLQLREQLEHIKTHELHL
Sequence of Ephrin type-A receptor 2 (Homo sapiens) (P29317 whole entry): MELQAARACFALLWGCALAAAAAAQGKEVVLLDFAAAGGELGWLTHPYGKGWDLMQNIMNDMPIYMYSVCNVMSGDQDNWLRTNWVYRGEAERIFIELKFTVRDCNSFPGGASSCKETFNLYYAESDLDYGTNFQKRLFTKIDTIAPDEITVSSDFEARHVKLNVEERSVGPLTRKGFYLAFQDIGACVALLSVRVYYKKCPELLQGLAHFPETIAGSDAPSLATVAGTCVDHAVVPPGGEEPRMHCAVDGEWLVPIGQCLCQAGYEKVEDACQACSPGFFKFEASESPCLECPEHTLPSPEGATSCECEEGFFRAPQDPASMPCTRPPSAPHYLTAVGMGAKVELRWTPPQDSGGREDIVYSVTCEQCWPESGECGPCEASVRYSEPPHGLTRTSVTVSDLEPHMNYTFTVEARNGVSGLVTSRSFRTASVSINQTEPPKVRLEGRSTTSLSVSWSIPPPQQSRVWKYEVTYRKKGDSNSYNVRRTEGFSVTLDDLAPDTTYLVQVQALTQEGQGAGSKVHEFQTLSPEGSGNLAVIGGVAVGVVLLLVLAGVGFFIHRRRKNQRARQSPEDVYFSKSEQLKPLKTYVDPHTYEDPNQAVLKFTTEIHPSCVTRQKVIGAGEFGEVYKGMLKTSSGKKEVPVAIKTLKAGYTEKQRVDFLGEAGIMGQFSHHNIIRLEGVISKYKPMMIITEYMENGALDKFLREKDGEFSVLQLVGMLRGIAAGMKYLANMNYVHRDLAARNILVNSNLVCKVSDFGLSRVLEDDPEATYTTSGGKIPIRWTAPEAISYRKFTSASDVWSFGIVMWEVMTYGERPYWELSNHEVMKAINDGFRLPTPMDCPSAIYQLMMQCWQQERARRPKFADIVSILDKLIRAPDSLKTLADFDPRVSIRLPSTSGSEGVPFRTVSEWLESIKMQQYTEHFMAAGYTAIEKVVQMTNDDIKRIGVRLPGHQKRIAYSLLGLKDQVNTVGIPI
Sequence of Epidermal growth factor receptor (Homo sapiens), P00533 [L861Q] (P00533 whole entry L861Q): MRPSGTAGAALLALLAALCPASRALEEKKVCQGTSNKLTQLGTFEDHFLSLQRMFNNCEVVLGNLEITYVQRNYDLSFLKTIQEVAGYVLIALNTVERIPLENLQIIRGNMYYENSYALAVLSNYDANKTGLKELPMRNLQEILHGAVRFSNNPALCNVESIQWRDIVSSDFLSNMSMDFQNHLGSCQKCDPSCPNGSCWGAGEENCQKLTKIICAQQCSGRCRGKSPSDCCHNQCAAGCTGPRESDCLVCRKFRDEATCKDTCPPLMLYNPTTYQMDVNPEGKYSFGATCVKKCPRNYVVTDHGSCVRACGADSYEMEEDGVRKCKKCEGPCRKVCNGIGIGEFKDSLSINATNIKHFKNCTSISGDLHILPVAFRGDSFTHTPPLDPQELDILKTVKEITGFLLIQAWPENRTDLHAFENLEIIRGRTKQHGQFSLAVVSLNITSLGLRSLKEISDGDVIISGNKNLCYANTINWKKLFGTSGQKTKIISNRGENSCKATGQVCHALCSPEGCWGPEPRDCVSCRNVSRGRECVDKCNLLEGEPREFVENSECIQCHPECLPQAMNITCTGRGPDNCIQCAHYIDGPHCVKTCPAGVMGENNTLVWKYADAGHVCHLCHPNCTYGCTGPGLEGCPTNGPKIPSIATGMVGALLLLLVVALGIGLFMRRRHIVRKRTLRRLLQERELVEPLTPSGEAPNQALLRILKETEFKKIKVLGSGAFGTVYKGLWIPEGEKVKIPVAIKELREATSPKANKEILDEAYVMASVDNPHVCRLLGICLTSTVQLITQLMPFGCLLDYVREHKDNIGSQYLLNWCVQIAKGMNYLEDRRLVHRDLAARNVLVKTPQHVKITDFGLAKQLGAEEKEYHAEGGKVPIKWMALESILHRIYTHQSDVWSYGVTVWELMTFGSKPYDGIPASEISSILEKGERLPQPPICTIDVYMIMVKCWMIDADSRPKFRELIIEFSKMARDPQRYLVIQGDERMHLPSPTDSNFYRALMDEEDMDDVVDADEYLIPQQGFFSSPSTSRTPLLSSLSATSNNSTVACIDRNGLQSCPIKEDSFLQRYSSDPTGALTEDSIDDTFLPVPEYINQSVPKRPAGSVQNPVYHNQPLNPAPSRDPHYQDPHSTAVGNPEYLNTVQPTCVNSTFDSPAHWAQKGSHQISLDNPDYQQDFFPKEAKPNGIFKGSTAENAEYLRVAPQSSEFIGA

| SMILES | inhibition [1] [%] | inhibition [2] [%] | inhibition [3] [%] | inhibition [4] [%] | inhibition [5] [%] | inhibition [6] [%] | inhibition [7] [%] | inhibition [8] [%] | inhibition [9] [%] | inhibition [10] [%] | inhibition [11] [%] | inhibition [12] [%] | inhibition [13] [%] | inhibition [14] [%] | inhibition [15] [%] | inhibition [16] [%] | inhibition [17] [%] | inhibition [18] [%] | inhibition [19] [%] | inhibition [20] [%] |
| --- | --- | --- | --- | --- | --- | --- | --- | --- | --- | --- | --- | --- | --- | --- | --- | --- | --- | --- | --- | --- |
| CC(C)c1ccc(-c2cc(-c3c[nH]nc3-c3ccccn3)ccn2)cc1 | -3.97 | 3.76 | 4.98 | 1.84 | 3.14 | 1.78 | 0.3 | 0.09 | -0.98 | -0.66 | 0.59 | -1.17 | -2.79 | -1.11 | -2.27 | 2.58 | 5.79 | 6.74 | 4.1 | 7.84 |
| COc1cc(N2CCN(C(C)C)CC2)ccc1Nc1nc(Nc2cccc(F)c2C(=O)O)c2cc[nH]c2n1 | 7.02 | 1.68 | 1.98 | 0.15 | 3.33 | 4.84 | 12.6 | 4.97 | 5.54 | 6.09 | 24.9 | 9.68 | 48.9 | 0.65 | -0.38 | 2.98 | 6.01 | 8.47 | 11.2 | 9.96 |
| CNC(=O)c1cncc(/C=C/c2ccccc2C)c1 | 9.89 | 0.33 | 5.42 | 1.22 | 3.62 | 4.66 | 11.7 | 3.44 | 5.67 | 1.07 | 4.37 | 1.98 | 6.74 | 2.22 | 3.92 | 6.53 | 6.47 | 11.7 | 26.1 | 7.84 |
| NS(=O)(=O)c1cccc(N/C=C2\C(=O)Nc3ccccc32)c1 | -0.23 | 4.35 | 6 | 5.8 | 9.72 | 2.03 | 3.12 | 2.12 | 2.32 | 2.62 | 1.35 | 2.94 | 5.43 | 0.86 | 1.68 | 3.01 | 3.78 | 7.61 | 3.9 | 9.06 |
| CCCNc1cccc(-n2ncc3c(N/N=C/c4ccncc4)ncnc32)c1 | 12.1 | 1.93 | 7.68 | 3.46 | 33.5 | 14 | 71.8 | 2.74 | 31.4 | -0.43 | 5.14 | 1.81 | 2.7 | 3.57 | 5.31 | 3.09 | 3.12 | 4.65 | 17.4 | -1.54 |
| O=C(O[C@H]1CN[C@H](C#Cc2cc3ncnc(Nc4ccc(OCc5cccc(F)c5)c(Cl)c4)c3s2)C1)N1CCOCC1 | 7.44 | 1 | 2.47 | 77.1 | 77.1 | 40.9 | 87 | 42.8 | 75.2 | 5.1 | 18 | 4.1 | 9.08 | 1.93 | 1.46 | 5.97 | 4.01 | 10.4 | 12.3 | 7.71 |
| CCS(=O)(=O)c1ccc(OC)c(Nc2ncc(-c3cccc(F)c3)o2)c1 | 17.9 | 5.27 | 28.3 | 3.05 | 9.19 | 9.54 | 20.1 | 4.09 | 8.2 | 3.64 | 3.03 | 5.67 | 2.98 | 2.15 | 9.85 | 8.12 | 17 | 11.3 | 33.5 | 18.5 |
